Test results taken from PubChem BioAssay (NCATS).
Results filed as inconclusive are left out. Where a call stands in place of a potency, no number is given. Active and inactive are the calls of the source. The call rests on the fitted dose curve; in most records, active means well fitted inhibition curve with a large enough effect; inconclusive means small, poorly fitted or top-dose-only effect; inactive means flat fitted curve, though single readings scatter. Where a SMILES comes first, the peptide text is derived from it. [ ]: non-standard residue; d: D form. pGlu = O=C1CC[C@@H](C(=O)O)N1; Thz = O=C(O)[C@@H]1CSCN1

Tested on: CP203
Test: qHTS profiling for inhibitors of Plasmodium falciparum proliferation (AID 504749); further: nearly all actives have a fitted effect of over 60% in size
Conditions: P. falciparum in erythrocytes, SYBR Green DNA, 72 h; series mostly up to 28.7 µM
Source text: NIH National Institute of Allergy and Infectious Diseases [NIAID] NIH Chemical Genomics Center [NCGC] MLPCN Grant: None Assay Provider: Xinzhuan Su, NIAID NCGC Assay Overview: Plasmodium falciparum is a virulent malarial parasite that kills 1-2 million people worldwide each year. Transmitted by mosquitoes, the sporozoite form of the parasite enters the blood stream to infect hepatocytes, where they become merozoites that infect red blood cells (erythrocytes). Within erythrocytes, merozoites begin a […] cycle of growth and division, after which the parasite is released to infect new red blood cells. Gametocytes, which form within erythrocytes as well, circulate in the bloodstream and are ingested by the mosquito, thereby completing the life cycle. To profile malarial isolates for differential chemical responses and to identify inhibitors of malarial growth, an assay that measures P. falciparum growth and replication within erythrocytes was employed. This assay uses a DNA binding fluorescent dye (SYBR Green) to detect parasite DNA following cell lysis. Because mature erythrocytes lack DNA, only Plasmodium-derived DNA is detected.
NCGC Assay Protocol Summary: The SYBR Green viability assay was adapted from a method described previously (Plouffe et al., 2008). For screening 3 ul culture medium was dispensed into 1536 well black clear bottom plates (Aurora Biotechnologies) using a Multidrop Combi (Thermo Fisher Scientific Inc.), 23 nL compounds in DMSO were added by a pin tool (Kalypsys), and 5 ul of erythrocytes infected with P. falciparum (0.3% parasitemia, 2.5% hematocrit final concentration) were added. The plates were incubated at 37 C in a humidified incubator in 5% CO2 for 72 h, and 2 ul lysis buffer (20 mM Tris HCl, 10 mM EDTA, 0.16% saponin, 1.6% triton X, 10X SYBR Green I supplied as 10,000X […] by Invitrogen) was added to each well. The plates were mixed for 25 sec with gentle shaking and incubated overnight at room temperature in the dark. The following morning, fluorescence intensity at 485(14) nm excitation and 535(25) nm emission wavelengths was measured on an EnVision (Perkin Elmer) plate reader. Plate reads were normalized relative to the control inhibitor (0.29 uM artemisinin) and vehicle (DMSO) wells present on each plate and then corrected by an algorithm using vehicle-only control plates at the beginning and end of the compound plate stack.
Potency means the concentration at half of the fitted maximal effect.

SMILES	Potency
O=C(O)[C@H](O)[C@@H](O)[C@H](O)[C@H](O)CO	inactive
CCC1C(=O)OCC1Cc1cncn1C (stereo not given)	inactive
O=C(CCN1CCN(CCO)CC1)N1c2ccccc2Sc2ccc(C(F)(F)F)cc21	inactive
Cc1nc2ccccc2n1Cc1ccc(Cl)cc1	inactive
CC(N)C(=O)OC(C)(C)Cc1ccc(Cl)cc1 (stereo not given)	12 µM (active)
C=CCN1C(=O)C(CC(C)C)NC1=S (stereo not given)	inactive
O=C(OCc1ccccc1)c1ccccc1	inactive
CCCCCCCCCCCC(=O)[O][Sn]([CH2]CCC)([CH2]CCC)[O]C(=O)CCCCCCCCCCC	inactive
Cc1c(Nc2ncccc2C(=O)O)cccc1C(F)(F)F	inactive
O=C1CC[C@@H](C(=O)N2CSC[C@H]2C(=O)O)N1 ([pGlu]-[Thz]-OH)	inactive
COc1ccc(/C=C/C(=O)Nc2ccccc2C(=O)O)cc1OC	inactive
c1ccc2sc(SSc3nc4ccccc4s3)nc2c1	inactive
CCOc1ccc2nc(S(N)(=O)=O)sc2c1	inactive
Clc1ccccc1-c1nc(-c2ccncc2)no1	inactive
O=C(O)Cc1ccc(-c2ccccc2)cc1	inactive
Cc1cc(O)c2ccccc2c1O	inactive
CCCCCCOc1ccccc1C(N)=O	inactive
CC1OC1P(=O)(O)O (stereo not given)	inactive
CCCCCCCCCCCCCCCC(=O)OC(C)C	inactive
Cc1ccc(O)c(-n2nc3ccccc3n2)c1	inactive

SMILES	Potency
[O-][n+]1ccccc1SSc1cccc[n+]1[O-]	1.35 µM (active)
COc1cc2c3cc1Oc1cc(ccc1O)C[C@@H]1c4c(cc(OC)c(O)c4Oc4ccc(cc4)C[C@@H]3N(C)CC2)CC[N+]1(C)C	inactive
Nc1ccc(O)c(C(=O)O)c1	inactive
C[S+](CC[C@H](N)C(=O)O)C[C@H]1O[C@@H](n2cnc3c(N)ncnc32)[C@H](O)[C@@H]1O (stereo not given in full)	inactive
CCCCCCCCCCCCCCCCCC(=O)O	inactive
CCCC(=O)OC[C@@H](OC(=O)CCC)[C@@H](OC(=O)CCC)[C@H](Cn1c2nc(=O)[nH]c(=O)c-2nc2cc(C)c(C)cc21)OC(=O)CCC	inactive
O=C(O)c1cc(O)c(O)c(O)c1	inactive
CC1(C)C[C@@H]1C(=O)N/C(=C\CCCCSC[C@H](N)C(=O)O)C(=O)O	inactive
CC1(C)[C@@H](O)CC[C@]2(C)[C@H]3C(=O)C=C4[C@@H]5C[C@@](C)(C(=O)O)CC[C@]5(C)CC[C@@]4(C)[C@]3(C)CC[C@@H]12	inactive
Cc1ccccc1CNc1ncnc2c1ncn2C1OC(CO)C(O)C1O (stereo not given)	inactive
Nc1c(CC(=O)O)cccc1C(=O)c1ccc(Br)cc1	inactive
O=C(O)/C=C/C(O)c1ccc(Cl)cc1 (stereo not given)	inactive
CCCCCC[C@@H](O)C/C=C\CCCCCCCC(=O)O	inactive
O=C(O)[C@H](CC(=O)N1C[C@H]2CCCC[C@H]2C1)Cc1ccccc1	inactive
CN1CCN(c2cc3c(nn2)Oc2ccccc2N3C)CC1	inactive
C=C(Nc1ccc(OCC)cc1)Nc1ccc(OCC)cc1	inactive
C=CC(N)CCC(=O)O (stereo not given)	inactive
CC(C(=O)O)c1ccc2c(c1)[nH]c1ccc(Cl)cc12 (stereo not given)	inactive
Nc1cc(-c2ccncc2)c[nH]c1=O	inactive
CN1[C@@H](CC(=O)c2ccccc2)CCC[C@H]1C[C@H](O)c1ccccc1	inactive
